Results as given in PubChem BioAssay (Tox21).
Activity calls are given as the source filed them. Calls follow the shape of the dose curve; as a rule, active = well fitted inhibition curve with a large enough effect in the repeat runs (not every such curve was filed as active); inconclusive = weak or mixed curves; inactive = flat fitted curve, though single readings scatter.

What follows are compounds tested against Thyrotropin-releasing hormone receptor (Homo sapiens) (UniProt P34981) (assay: qHTS assay to identify small molecule antagonists of the thyrotropin-releasing hormone receptor (TRHR) signaling pathway (AID 1346877)). Conditions: TRHR-HEK293, TRH-induced calcium fluorescence, antagonist mode; series mostly up to 51.3 µM; activity, negative = inhibition: at the top concentration.
Thyrotropin-releasing hormone receptor (Homo sapiens), sequence (P34981 whole entry, looked up): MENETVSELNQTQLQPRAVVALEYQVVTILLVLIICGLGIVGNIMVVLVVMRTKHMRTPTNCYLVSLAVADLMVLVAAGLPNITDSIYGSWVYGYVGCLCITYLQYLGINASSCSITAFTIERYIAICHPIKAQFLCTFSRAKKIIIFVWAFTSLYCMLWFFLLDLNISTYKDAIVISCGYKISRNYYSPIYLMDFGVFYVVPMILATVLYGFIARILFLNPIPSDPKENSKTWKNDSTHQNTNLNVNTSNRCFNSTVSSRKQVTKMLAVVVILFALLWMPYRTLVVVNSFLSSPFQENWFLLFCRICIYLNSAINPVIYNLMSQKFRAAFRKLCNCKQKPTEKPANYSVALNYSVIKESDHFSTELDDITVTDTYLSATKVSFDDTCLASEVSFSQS
Excerpt: National Center for Advancing Translational Sciences [NCATS]
NIH Chemical Genomics Center [NCGC]
U.S. Environmental Protection Agency [EPA]
National Institutes of Environmental Health Sciences [NIEHS]
National Toxicology Program [NTP]
U.S. Food and Drug Administration [FDA]
Thyrotropin-releasing hormone (TRH) receptor (TRHR) is a G-protein-coupled receptor which binds the tripeptide thyrotropin releasing hormone. TRHR is found in the brain and, when bound by TRH, acts (through phospholipase C) to increase intracellular inositol trisphosphate. It plays a crucial role in the anterior pituitary where it controls the synthesis and secretion of thyroid stimulating hormone and prolactin. The TRHR-Hek293 assay is a cell-based assay, and it has the potential to screen G protein-coupled receptors. A compound/drug can either activate (agonist) or suppress (antagonist) GPCRs that can be monitored by levels of intracellular calcium. In this assay, the Tox21 10K compound library was screened to identify potential TRHR antagonists.
Tox21 Assay Protocol Summary:
The TRHR-Hek293 cells were dispensed at 1500cells/4uL/well in 1536-well black-clear bottom plates using a Multidrop dispenser. After the assay plates were incubated at a 37 C/5% CO2 incubator for 18 hours, 4 uL of Dye-Loading Solution was added to each well. The plates were incubated at 37 C for 2 hours. For agonist mode, 23 nL of compounds dissolved in DMSO, positive controls or DMSO only was transferred to the assay plate by a pin tool. The fluorescence intensity in the plates was measured using FDSS 7000EX kinetic plate reader for 3 min at 1 sec intervals. For antagonist mode, 23 nL of compounds dissolved in DMSO, positive controls or DMSO only was transferred to the assay plate by a pin tool. After 5 min incubation at room temperature, 1 uL of TRH was added on the top of the cell/compound mixtures to achieve a final agonist concentration of 1 nM. The fluorescence intensity in the plates was measured using FDSS 7000EX kinetic plate reader for 3 min at 1 sec intervals. Each test compound was measured at 15 concentrations and in triplicates.
% is scaled to controls: 0 for no effect and ±100 for the full control effect.

Row | Structure (SMILES) | activity, negative = inhibition
1 | CCN1C=CN(C)C1C (stereo not given) | 0.607% (inactive)
2 | O=C(O)Cc1csc(-c2ccc(Cl)cc2)n1 | 3.89% [at 23.6 µM] (inactive)
3 | c1coc(CNc2ncnc3nc[nH]c23)c1 | 28.3% (inactive)
4 | CO[C@@]1(NC(=O)CSC[C@@H](N)C(=O)O)C(=O)N2C(C(=O)O)=C(CSc3nnnn3C)CS[C@@H]21 | -0.981% [at 23.6 µM] (inactive)
5 | c1ccc2sc(SN3CCOCC3)nc2c1 | -1.13% [at 23.6 µM] (inactive)
6 | CC1(C)[C@@H]2CC[C@@]1(C)[C@H](O)C2 | 3.1% (inactive)
7 | CC(=O)c1cnccn1 | 0.265% (inactive)
8 | Cc1ccc(C(=O)c2ccc(CC(=O)O)n2C)cc1 | -3.43% [at 23.6 µM] (inactive)
9 | CC(=O)c1ccc2ccccc2c1 | 1.74% (inactive)
10 | CNCC(O)c1ccc(O)c(O)c1 (stereo not given) | 7.43% [at 23.6 µM] (inactive)
11 | O=C(O)CC(C(=O)O)S(=O)(=O)O (stereo not given) | 1.41% (inactive)
12 | CC(C)(C#N)Nc1nc(Cl)nc(NC2CC2)n1 | 9.83% (inactive)
13 | CC(C(=O)O)c1cccc(Oc2ccccc2)c1 (stereo not given) | -2.11% [at 23.6 µM] (inactive)
14 | CCCCCCCCCCOc1cc2c(=O)c(C(=O)OCC)c[nH]c2cc1OCC | 0.403% [at 4.65 µM] (inactive)
15 | Nc1ccncc1N | 5.06% [at 23.6 µM] (inactive)
16 | CC12CCC(C(=O)C1=O)C2(C)C (stereo not given) | 0.535% (inactive)
17 | O=C1NC(=O)C2CC=CCC12 (stereo not given) | 0.0468% (inactive)
18 | CC(=O)N[C@H]1[C@H]([C@H](O)[C@H](O)CO)OC(C(=O)O)=C[C@@H]1N=C(N)N | 5.8% [at 23.6 µM] (inactive)
19 | CN(C)C(=O)Oc1cccc([N+](C)(C)C)c1 | -3.48% [at 23.6 µM] (inactive)
20 | O=Cc1cccc(Br)c1 | 5.25% (inactive)

Row | Structure (SMILES) | activity, negative = inhibition
21 | Cc1ccc(-c2ncc(Cl)cc2-c2ccc(S(C)(=O)=O)cc2)cn1 | -10.4% [at 23.6 µM] (inactive)
22 | NCCCC(N)(C(=O)O)C(F)F (stereo not given) | -1.71% [at 23.6 µM] (inactive)
23 | CCOC(=O)c1cnc2c(cnn2CC)c1NN=C(C)C | 0.606% [at 23.6 µM] (inactive)
24 | CCN1CCOCC1 | -0.0764% (inactive)
25 | CC(C)C1CCC(O)CC1 (stereo not given) | 8.42% (inactive)
26 | CC[N+](C)(CC)CCOC(=O)C1c2ccccc2Oc2ccccc21 | 4.54% [at 23.6 µM] (inactive)
27 | CCCOC(=O)CC | 4.26% (inactive)
28 | CCCO[Si](OCCC)(OCCC)OCCC | 1.97% (inactive)
29 | FB(F)F | 0.861% (inactive)
30 | CC(C)(C)C(=O)Oc1ccc(S(=O)(=O)Nc2ccccc2C(=O)NCC(=O)O)cc1 | -0.659% [at 23.6 µM] (inactive)
31 | CCCC(=O)O[C@]1(C(=O)CC)CC[C@H]2[C@@H]3CCC4=CC(=O)CC[C@]4(C)[C@H]3[C@@H](O)C[C@@]21C | -6.9% [at 23.6 µM] (inactive)
32 | c1ccc(Cc2ccccc2)cc1 | 1.64% (inactive)
33 | Nc1ccn([C@@H]2O[C@H](CO)[C@@H](O)[C@@H]2O)c(=O)n1 | 5.28% (inactive)
34 | CN1CCC(=C2c3ccccc3CCc3cccnc32)CC1 | 4.42% [at 23.6 µM] (inactive)
35 | CCCCS(=O)(=O)N[C@@H](Cc1ccc(OCCCCC2CCNCC2)cc1)C(=O)O | 4.05% [at 23.6 µM] (inactive)
36 | Cc1cccc(C)c1NC(=O)CC12CCCN1CCC2 | 4.13% [at 23.6 µM] (inactive)
37 | CC(=O)c1ccccc1[N+](=O)[O-] | -0.889% (inactive)
38 | C=C(C)C(=O)OCCOCCOCCOCCOC(=O)C(=C)C | 3.62% (inactive)
39 | C[C@@H]1C[C@H]2[C@@H]3C[C@H](F)C4=CC(=O)C(Cl)=C[C@]4(C)[C@@]3(F)[C@@H](O)C[C@]2(C)[C@@]1(O)C(=O)CO | 0.938% [at 23.6 µM] (inactive)
40 | CC(C)C(=O)OC(=O)C(C)C | -0.0848% (inactive)
